KLF5 inh: suppresses KLF5 promoter-driven expression; DLD-1 KLF5 promoter-luciferase reporter, luminescence; inhibition, % at 5 µM; 290,000 compounds, 0.23% hits; AID 1700;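 active = inhibition above a per-plate limit of that plate's mean compound inhibition plus 3 SD, cut at about 60% in these data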;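 note: higher means less KLF5 promoter-driven luciferase light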
Gli-Sufu antag: antagonists of Gli-Sufu signaling. Sufu-KO-LIGHT fibroblasts, Gli luciferase reporter luminescence. inhibition, % at 5 µM. 340,000 compounds, 0.74% hits;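 active = inhibition above about 55%, limit read from the data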
Jurkat NFkB inh: lowers PMA/ionomycin-induced NF-kB signal in Jurkat cells. 330,000 compounds, 0.53% hits. inhibition, % at 4 µM. AID 435003. PMA/ionomycin-induced NF-kB luciferase reporter, luminescence; in the data active = inhibition above about 50%
Mdm2-MdmX inh: human Mdm2/MdmX binding inhibition; O15151+Q00987; SaOS-2 split-luciferase Mdm2/MdmX complementation, luminescence; inhibition, % at 8 µM; 330,000 compounds, 3% hits; AID 485346;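 active = inhibition of at least 50% at 8 µM in the primary screen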
697 NFkB inh: lowers PMA/ionomycin-induced NF-kB signal in 697 B cells; 697 B-cell NF-kB luciferase reporter, 16 h; inhibition, % at 4 µM; 330,000 compounds, 0.33% hits; in the data active = inhibition above about 35%
aSyn 5UTR inh: 5' untranslated region of α-synuclein, MLPCN primary screen; AID 1813; 300,000 compounds, 0.82% hits; alpha-synuclein 5'UTR reporter, inhibitor activity; inhibition, % (tested at 7.5 µM); in the data active = inhibition above about 60%;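 note: H4 neuroglioblastoma cells stably carrying SNCA 5'UTR luciferase fusion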
697 NFkB conf: lowers PMA/ionomycin-induced NF-kB signal in 697 B cells; shares compounds with 697 NFkB inh; 697 B-cell NF-kB luciferase, 16 h; inhibition, % at 4 µM; 2,000 compounds, 35% hits; in the data active = inhibition mostly above about 28%, no sharp cut-off; inactive = mostly below about 22%
Mdm2-MdmX conf: human Mdm2/MdmX binding inhibition, confirmed; AID 489028; 10,000 compounds, 55% hits; shares compounds with Mdm2-MdmX inh; inhibition, % at 8 µM; luminescent assay; in the data active = inhibition above about 40%
Full FLuc ctr: counter-screen for Mdm2/MdmX inhibitors: full-length luciferase. AID 504607. SaOS-2 full-length luciferase counterscreen, luminescence. shares compounds with Mdm2-MdmX inh. inhibition, % at 8 µM. 6,200 compounds, 77% hits;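 active = mean inhibition at 8 µM reaching about 37%, which flags the compound as non-specific, limit read from the data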;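 note: p53-null SaOS-2 cells with luciferase driven by a doxycycline-inducible promoter; compound on cells about two nights before reading with doxycycline added after day one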
Hits are given with their value; 0 = inactive; ? = inconclusive; - = no result given. Only some compounds are listed: those with a hit (about 4.1% of all), similar ones and a draw of the others.

SMILES	KLF5 inh	Gli-Sufu antag	Jurkat NFkB inh	Mdm2-MdmX inh	697 NFkB inh	aSyn 5UTR inh	697 NFkB conf	Mdm2-MdmX conf	Full FLuc ctr
Cc1cccc2nc(COc3ccc(-c4ccccc4)cc3)cn12	0	-	0	63	0	0	0	0	78
N#C/C(=C\c1cccc([N+](=O)[O-])c1)c1nnc2n1CCCCC2	0	0	0	0	0	0	-	-	-
CCOC(=O)C1=C(N)n2c(s/c(=C\c3ccco3)c2=O)=C(C(=O)OCC)C1c1ccco1 (stereo not given)	0	0	-	-	-	0	-	-	-
Cn1c(=O)c(C(=O)c2ccc(S(C)(=O)=O)c(Cl)c2Cl)c(O)c2ccccc21	-	0	0	0	0	0	-	-	-
Cc1ccc(O)c(-c2cc(-c3ccccc3C)[nH]n2)c1	0	0	0	0	0	0	-	-	-
O=C(Nc1ccc(N2CCCC2)c(Cl)c1)c1ccc([N+](=O)[O-])o1	0	0	-	-	-	-	-	-	-
CCCN1C(=O)c2ccccc2NC1c1ccc(OC)cc1O (stereo not given)	0	0	0	64	0	0	0	54	72
CCOC(=O)C1=C(NC(=S)NC(=O)c2ccccc2)c2ccccc2CC1(C)CC (stereo not given)	0	0	0	77	0	0	0	66	53
Cc1oc(-c2cccc3ccccc23)nc1CN1CCN(c2ncnc3ccccc23)CC1	0	0	0	0	0	0	-	-	-
CC(C)(C)c1ccc(-c2cc(-c3ccccc3O)[nH]n2)cc1	0	0	0	58	0	0	0	65	139
COc1ccc2[nH]c3c(c2c1)CCC/C3=N\N	0	0	0	0	0	0	-	-	-
Cn1nnc2cc(NC(=O)Nc3cccc(C(F)(F)F)c3)ccc21	0	0	0	0	0	0	-	-	-
Cn1cc(SCC(=O)NCc2ccc(F)cc2)c2ccccc21	0	0	0	0	40	0	0	-	-
Oc1ccc(N=Nc2ccc3c(c2)OCO3)c2ccccc12	0	-	0	94	0	0	0	92	59
COc1ccc(-n2nnnc2S(=O)(=O)CC(=O)N2CCCCC2)cc1	0	0	0	97	39	-	60	96	0
COc1cccc(CN(C)C(=O)CSc2nc3ccccc3[nH]2)c1OC	0	0	0	0	0	0	-	-	-
Cc1cc(/C=C2\Cc3ccccc3C2=O)c(C)n1-c1ccccc1	0	0	0	80	0	?	0	64	73
Cc1cc(OCC(=O)Nc2ccc(CN3CCOCC3)cc2)c2c(C)c(C)c(=O)oc2c1	0	0	0	58	38	0	0	0	-
Cc1[nH]c(=O)[nH]c(=O)c1S(=O)(=O)N1CCCC(C(=O)NCCC2=CCCCC2)C1 (stereo not given)	0	0	0	0	0	0	-	-	-
CCc1nc2oc3ccccc3c(=O)c2c(=O)n1-c1ccccc1	0	0	0	0	0	0	-	-	-
CCN(CC)S(=O)(=O)c1ccc(OCC(=O)NC(=O)Cc2ccccc2)c([N+](=O)[O-])c1	-	0	0	0	0	-	-	-	-
Cc1ccc(NC(=O)[C@H](Cc2c[nH]c3ccccc23)NC(=O)[C@@H]2Cc3ccccc3CN2)c(C)c1	0	0	0	97	0	0	0	82	49
COCCn1c(C)cc(C2=NNC(=Nc3ccc(OC)cc3)SC2)c1C	0	0	0	0	0	0	-	-	-
CC(=O)c1ccc(N/N=C(/C(N)=O)C2=NC(C)(C)Cc3ccccc32)cc1	0	0	0	63	0	?	0	0	63
Cc1cccc(C)c1OCCNC(=O)OCc1ccccc1	0	0	0	0	0	0	-	-	-
N#CCCN(Cc1ccccc1)C(=O)c1nccnc1C(=O)O	0	0	0	0	0	0	-	-	-
